The structures appear in SMILES notation.

The assay concerns Fibrinogen (Alexa647-labelled). Description: fibrinogen binders on compound microarrays, profiling panel, artefact control for SMM control-protein annotation, biochemical, small-molecule microarray, 635/667 nm fluorescence (AID 1131).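 Further: z-score merges 667 nm fluorescence with per-spot signal-to-noise over triplicate slides.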 The settings on record: fibrinogen-A647 binding fluorescence, higher = more signal.
Consider `CN1C(=O)C2C=CC(C(O)C#Cc3ccccc3)N(Nc3ccccc3)C2C1=O` (stereo unspecified), for which the composite z-score worked out at 0.985.
Next, `CN(C)c1ccc(C(O)C2C=CC3C(=O)N(c4ccccc4)C(=O)C3N2Nc2ccc([N+](=O)[O-])cc2)cc1` (stereo unspecified): 0.979.
Consider `CN(C)C(=O)[C@@]1(Cc2ccccc2CN=[N+]=[N-])N=C(c2ccc(OCCCO)cc2)O[C@H]1c1ccccc1CN=[N+]=[N-]`, for which the composite z-score turned out to be 0.856.
Next, `O=C1OCC=C[C@H]2OC34C=CCN(Cn5nnc6ccccc65)C(=O)[C@H]3N(CCCO)C(=O)[C@@H]4[C@@H]12` (stereo partly specified): -1.3; `C[N+](C)(C)CCCCCCNC(=O)[C@H]1C[C@H]2C(=O)N[C@@H](Cc3ccccc3)C(=O)N2[C@H]1c1ccc(O)cc1`: -0.222; `COCCOC(=O)N1C(=O)[C@@]2(c3cc(C#CCCO)ccc31)[C@H](C(=O)Nc1nc3ccccc3s1)[C@H]1C(=O)O[C@H](c3ccccc3)[C@H](c3ccccc3)N1[C@@H]2c1ccccc1OCCO`: 0.866.
The value for `COc1cc2c(cc1OC)CN(C(=O)[C@@H]1[C@H]3C(=O)O[C@H](c4ccccc4)[C@H](c4ccccc4)N3[C@H](c3ccc(OCCO)cc3)[C@@]13C(=O)Nc1ccc(C#CC4(O)CCCCCC4)cc13)CC2` was 0.966.
Turning to `COc1cc(CO)cc(I)c1O[C@H]1C=C(C(=O)NCCO)C[C@@H](NCc2ccc(F)cc2)[C@@H]1O`, the composite z-score worked out at 0.619.
`[N-]=[N+]=NCc1ccccc1C[C@@]1(C(=O)NCc2ccccc2)N=C(c2ccc(OCCCO)cc2)O[C@@H]1c1ccccc1N=[N+]=[N-]` registered a composite z-score of 0.948.
The value for `O=C(CS)NCCCCCNC(=O)[C@@H]1C[C@@H]2C(=O)N3CCC[C@H]3C(=O)N2[C@@H]1c1cccc(OCCO)c1` was -0.561.
As to `C=C(C)c1cc2c(c(CCCCCC)n1)[Si](C(C)C)(C(C)C)OC2`, the composite z-score is -1.93.
Molecule `CCCCC(O)C1C=CC2C(=O)N(c3ccccc3)C(=O)C2N1Nc1ccc(C(C)C)cc1` (stereo unspecified) registered a composite z-score of 1.01.
The molecule `COCCOC(=O)N1C(=O)[C@@]2(c3cc(C#CC4=CCCCC4)ccc31)[C@H](c1ccc(OCCO)cc1)N1[C@H](c3ccccc3)[C@H](c3ccccc3)OC(=O)[C@H]1[C@@H]2C(=O)N1CCN(c2ncccn2)CC1` yielded a composite z-score of 0.574.
As to `C=C(COC)/C(=C/C[C@H](OC(C)=O)c1ccc(OCCO)cc1)c1cc(C(=O)OC)ccc1OC`, the composite z-score was 0.436.
`CC1CC/C=C\[C@H]2OC34C=CCN(c5ccc(Cl)cc5)C(=O)[C@H]3N(CCCCCO)C(=O)[C@]4(C)C2C(=O)O1` (stereo partly specified): the composite z-score is -1.65.
As for `CN1C(=O)C2C=CC(C(O)c3cccc(O)c3)N(Nc3ccccc3)C2C1=O` (stereo unspecified), the composite z-score is 0.441.
Regarding `O=C1NC(=O)C2C1C=CC(C(O)c1c(F)cccc1Cl)N2Nc1ccc(Cl)cc1Cl` (stereo unspecified), the composite z-score was 0.296.
The molecule `COc1ccc([Si](C)(C)[C@@H]2[C@@H](CCO)O[C@]3(C(=O)N(Cc4ccc(N5CCCCC5=O)cc4)c4ccccc43)[C@H]2C)cc1` returned a composite z-score of 0.842.
The molecule `C=CCC(OC(C)=O)[C@@H]1[C@@H](N(Cc2cc3ccccc3o2)C(=O)c2ccc(C)cc2)c2cc(OCCCO)ccc2N1C(=O)Cc1ccc(OC)cc1` (stereo partly specified) returned a composite z-score of 0.0839.
As to `CCOc1cc(C(O)C2C=CC3C(=O)N(C)C(=O)C3N2Nc2ccccc2)ccc1O` (stereo unspecified), the composite z-score was determined as 0.651.
Consider `O=C(CS)NCCCCCCNC(=O)[C@H]1C[C@H]2C(=O)N[C@@H](Cc3ccccc3)C(=O)N2[C@H]1c1ccc(O)cc1`, for which the composite z-score is 0.476.
As to `CC(c1ccccc1)C(O)C1C=CC2C(=O)N(c3ccccc3)C(=O)C2N1Nc1ccc([N+](=O)[O-])cc1` (stereo unspecified), the composite z-score was 1.03.
Molecule `COc1ccccc1CN1C(=O)c2ccccc2[C@@]2(Cc3ccccc3N(CC(F)(F)F)C2=O)[C@@H]1c1ccc(CO)cc1` displayed a composite z-score of 0.049.
For the molecule `COC(=O)C(CC#Cc1ccc2c(c1)[C@]1(C(=O)N2)[C@H](C(=O)N2CCN(c3ncccn3)CC2)[C@H]2C(=O)O[C@H](c3ccccc3)[C@H](c3ccccc3)N2[C@@H]1c1ccc(OCCO)cc1)C(=O)OC`, the composite z-score came out at 0.982.
Regarding `[N-]=[N+]=Nc1ccccc1[C@@H]1OC(c2ccc(OCCCO)cc2)=N[C@]1(Cc1ccccc1)C(=O)NCC(O)CO` (stereo partly specified), the composite z-score turned out to be 0.966.
Molecule `Cc1cc(C)c(C(O)C2C=CC3C(=O)NC(=O)C3N2Nc2ccc(Cl)cc2Cl)c(C)c1` (stereo unspecified) came in with a composite z-score of 0.966.
The molecule `COC(=O)c1c2oc(c1C(=O)OC)C(=O)N(Cc1ccccc1)Cc1cn(nn1)C[C@H](Cc1ccccc1)NC(=O)N[C@H](CO)CC2` came in with a composite z-score of 0.961.
On to `C=CCNC(=O)[C@H]1[C@@H]2C(=O)O[C@@H](c3ccccc3)[C@@H](c3ccccc3)N2[C@@H](c2ccc(O)cc2)[C@]12C(=O)N(C(=O)OCCOC)c1ccccc12`, for which the composite z-score came to 0.886.
The value for `O=C1C=C(c2ccccc2)C(=O)c2ccc([C@H]3Oc4ccccc4S(=O)(=O)N4CCC[C@@H]34)cc21` was -0.506.
Next, `Cc1ccc(S[C@]2(C(=O)NCC(F)(F)F)CC(=O)N(C3CCCCC3)[C@@H]2c2ccc(CO)cc2I)cc1`: 0.774; `COc1ccc(C#Cc2ccc3c(c2)[C@]2(C(=O)N3)[C@H](c3ccc(O)cc3)N3[C@H](c4ccccc4)[C@H](c4ccccc4)OC(=O)[C@H]3[C@@H]2C(=O)O)cc1`: 0.457; `COC(=O)[C@@]1(Cc2ccc(OC)cc2)[C@@H]2C(=CC(=O)[C@H]2CC(=O)C(=O)N(C)C)CN1C(=O)c1ccccc1`: 0.833.
`CCOC(=O)c1ccc(NC(=O)O[C@H]2[C@H](OC(=O)Nc3ccc4c(c3)OCO4)[C@H](OC(=O)Nc3ccc4c(c3)OCO4)[C@@H](OC)O[C@@H]2CO)cc1` displayed a composite z-score of 1.01.
Take `C=CCN1Cc2ccccc2[C@H]2OC(c3ccc(OCCCO)cc3)=N[C@@]2(CC=C)C1=O`: the composite z-score was determined as 0.59.
Consider `CN(C)CCCNC(=O)[C@@]1(C)c2ccccc2C(=O)N(Cc2ccccc2)[C@H]1c1ccc(CO)cc1`, for which the composite z-score was -0.995.
The molecule `CCCCCCCCCCC(O)C1C=CC2C(=O)N(C)C(=O)C2N1NC(=O)OC(C)(C)C` (stereo unspecified) displayed a composite z-score of 0.907.

The values are drawn from PubChem BioAssay.
